Laboratory results as given in PubChem BioAssay AID489025 (Southern Research Specialized Biocontainment Screening …, 2010).
About 790 (34%) of roughly 2,300 compounds were called active. The rule behind the calls is not given here. This is one part of the list. Results with a measured potency or affinity are listed apart.

test: THP-1 cell cytotoxicity, dose response, cytotoxicity control for non-replicating M. tuberculosis project (AID 489025); details: THP-1 cell viability; series mostly up to 40 µM

SMILES	outcome
Nc1ccc2c(c1)oc1ccccc12	inactive
COc1ccc(N2CCN(CC(=O)NC(=O)NC(C)(C)C)CC2)cc1	inactive
O=C(c1ccc([N+](=O)[O-])cc1[N+](=O)[O-])N1CCc2ccccc21	inactive
Cc1cc(C)n(C(=O)c2ccc([N+](=O)[O-])cc2[N+](=O)[O-])n1	inactive
CCOC(=O)C(C)(C)n1nnc(-c2ccc([N+](=O)[O-])cc2)n1	inactive
CCC1(O)CC(c2ccccc2)=NN1C(=O)c1ccccc1F (configuration not stated)	inactive
CCOC(=O)C1CCN(C(=O)COc2cc(C)c(Br)c(C)c2)CC1	inactive
O=C(COc1ccccc1)Nc1ccc(Cl)cn1	inactive
FC(F)c1nnc2ccc(Cl)nn12	inactive
O=Cc1coc2ccc3ccccc3c2c1=O	inactive
COC(=O)COc1cccc(NC(=O)c2cccc(C)c2)c1	inactive
COc1ccc(-c2noc(CCC(=O)Nc3cccc(C)c3)n2)cc1	inactive
CCOC(=O)COc1ccc(C(=O)c2ccccc2)c(O)c1	inactive
CC(C)c1cc(C(=O)N/N=C/C=C/c2ccccc2)n[nH]1	inactive
COc1ccc(S(=O)(=O)NCc2ccc3c(c2)cc(C)n3C)cc1	inactive
Cc1nnc(N/N=C/c2cccc(OCc3ccc(Cl)c(Cl)c3)c2)n1N	inactive
O=C(OCc1nc2ccccc2s1)c1ccc(Br)o1	inactive
CCOC(=O)CCCNC(=O)COC(=O)c1cc(Br)c(Br)s1	inactive
O=C(N/N=C/C(Br)=C/c1ccccc1)c1cnccn1	inactive
CCOc1ccc(-c2ccc(C=O)o2)c([N+](=O)[O-])c1	inactive
C/C(CC(=O)Nc1ccc(N(C)C)cc1)=N\NC(=O)c1ccncc1	inactive
Cc1ccc(C)c(NC(=O)c2cc([N+](=O)[O-])cc([N+](=O)[O-])c2)c1	inactive
Cc1cc(Cl)ccc1OC(C)C(=O)Nc1ccc([N+](=O)[O-])cn1 (configuration not stated)	inactive
O=C1CC(=O)CC(c2ccccc2)C1	inactive
O=C1CC(N2CCC(c3nc4ccccc4o3)CC2)C(=O)N1 (configuration not stated)	inactive
O=[N+]([O-])c1ccc(CN2CCN(c3ccccc3)CC2)o1	inactive

SMILES	outcome
O=C(c1cccs1)N1CCN(c2ccc(Cl)cc2)CC1	inactive
O=[N+]([O-])c1ccc(CN2CCN(c3ccc(F)cc3)CC2)o1	inactive
O=[N+]([O-])c1ccc(N2CCN(Cc3ccc([N+](=O)[O-])o3)CC2)cc1	inactive
O=C(NNC(=O)c1cccs1)c1ccc(Br)o1	inactive
COc1cccc(OCC(=O)NNC(=O)c2cccs2)c1	inactive
CCOC(=O)NC(=O)COC(=O)CCCSc1nc2ccccc2s1	inactive
O=C(Cc1ccc(F)cc1)Nc1ccc(Cl)cn1	inactive
Cc1ccc2nc(C)c3c(c2c1)SCC3	inactive
COc1ccc(OCC(=O)Nc2ccc(N3CCN(C(=O)c4ccco4)CC3)cc2)cc1	inactive
Nc1scc(-c2ccncc2)c1Cl	inactive
CCOC(=O)COc1ccc2c(c1)C(=O)CC(C)(c1cccnc1)O2 (configuration not stated)	inactive
COc1cc(/C=N/Nc2cccc3cccnc23)cc(OC)c1O	inactive
C/C(O)=C\c1nc2ccccc2oc1=O	inactive
Oc1cc(NCc2cccnc2)ccc1-c1nc2ccccc2o1	inactive
CCc1nnc(N/N=C/c2ccc(N3CCC(C)CC3)c([N+](=O)[O-])c2)n1N	inactive
COc1cc(/C=N/N(C)C)ccc1OC(=O)c1cccs1	inactive
O=C(COc1ccc2c(c1)CCC2)Nc1ccccn1	inactive
Cc1cccc2c(CC(=O)O)noc12	inactive
COc1cc(OC)cc(-c2nc3ccccc3c(=O)o2)c1	inactive
COc1ccc(/C=C/c2nc3ccccc3c(=O)o2)cc1	inactive
O=C(C/C=N\OCc1ccc([N+](=O)[O-])cc1)Nc1ccc(Cl)cc1	inactive
O=C(COC(=O)CC1CCCC1)Nc1ccc(OC(F)F)cc1	inactive
COCCCNC(=O)COC(=O)c1ccc(-c2nc3ccccc3s2)s1	inactive
CC(C)Cn1c(N)c(C(=O)COC(=O)c2ccc([N+](=O)[O-])o2)c(=O)n(C)c1=O	inactive
CCc1ccc(C(=O)COC(=O)c2ccc(Cl)nc2)cc1	inactive
Oc1oc(-c2ccco2)nc1C=Nc1cccc(Cl)c1	inactive

SMILES	outcome
CCCCCn1nnc2c(=O)oc3ccccc3c21	inactive
CCOc1ccc(OCC(=O)OCc2cc(=O)n3cc(Br)ccc3n2)cc1	inactive
CCOC(=O)c1nc2sc3c(c2c(=O)[nH]1)CCC(C)C3 (configuration not stated)	inactive
COc1cccc(COC(=O)CCNC(=O)c2ccc(Cl)cc2)c1OC	inactive
Nc1nonc1C(=O)NCCN=Cc1cc(Cc2ccccc2)cc(Br)c1O	inactive
COc1ccccc1C(c1nnnn1Cc1ccccc1)N1CCC(C(N)=O)CC1 (configuration not stated)	inactive
C/C(=N\NC(=O)c1ccc([N+](=O)[O-])c(C)c1)c1ccccc1Cl	inactive
CCCCNC(=O)N1CCc2ccccc2C1	inactive
COc1ccc(N=N/C(=C\O)C(=O)c2ccco2)cc1	inactive
O=C(OCCCOC(=O)c1ccc([N+](=O)[O-])o1)c1ccc([N+](=O)[O-])o1	inactive
CCOC(=O)c1cc(-c2c(Cl)cccc2Cl)no1	inactive
Cc1[nH]c2ccccc2c1C(=O)C(C)OC(=O)c1ccc([N+](=O)[O-])o1 (configuration not stated)	inactive
Cc1ccc(C(=O)O/N=C(\N)c2cccc([N+](=O)[O-])c2)cc1	inactive
O=C(Nc1nccs1)c1cc2cc(Cl)ccc2oc1=O	inactive
N=c1oc2ccccc2cc1C(=O)NC1CCCCCC1	inactive
O=C(COC(=O)c1cccc(C(F)(F)F)c1)NCc1ccccc1	inactive
CCOC(=O)c1cn(Cc2cccc(Cl)c2)nn1	inactive
CSc1ccccc1NC(=O)c1cc(C(C)C)on1	inactive
CCCCNS(=O)(=O)c1ccc(OCC(=O)OC)cc1	inactive
O=c1oc(/C=C/c2ccc([N+](=O)[O-])s2)nc2ccccc12	inactive
C=C(C)C1Cc2cc3ccc(=O)oc3cc2O1 (configuration not stated)	inactive
C/C(=N\NC(=O)c1nn(C)cc1Cl)c1ccncc1	inactive
CCOc1ccc(-c2cc(CCCC(=O)NCCC(C)C)no2)cc1	inactive
O=c1c(=Nc2ccccc2O)c(=O)c2ccccc12	inactive
O=C(O)c1[nH]c(=O)[nH]c(=O)c1F	inactive
